Most compounds without a hit are left out; they make up all but 3.5% or so of the library.
MITF primary: blocks human microphthalmia-associated transcription factor. AlphaScreen MITF homodimerization, bead proximity signal. inhibition, % at 2.6 µM. 650,000 tested, 0.91% active; in the data active = inhibition above about 50%;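 note: 0% = vehicle wells with protein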
FBW7 act: activators of human E3 ligase FBW7; Q969H0; AlphaScreen FBW7–phospho-cyclin E peptide binding, activator screen; normalized activity (activation), % at 26.1 µM; 650,000 tested, 0.13% active; in the data active = normalized activity above about 1.9%;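 note: purified mutant Fbw7 with reduced substrate affinity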
Target sequence (Q969H0 whole entry, looked up): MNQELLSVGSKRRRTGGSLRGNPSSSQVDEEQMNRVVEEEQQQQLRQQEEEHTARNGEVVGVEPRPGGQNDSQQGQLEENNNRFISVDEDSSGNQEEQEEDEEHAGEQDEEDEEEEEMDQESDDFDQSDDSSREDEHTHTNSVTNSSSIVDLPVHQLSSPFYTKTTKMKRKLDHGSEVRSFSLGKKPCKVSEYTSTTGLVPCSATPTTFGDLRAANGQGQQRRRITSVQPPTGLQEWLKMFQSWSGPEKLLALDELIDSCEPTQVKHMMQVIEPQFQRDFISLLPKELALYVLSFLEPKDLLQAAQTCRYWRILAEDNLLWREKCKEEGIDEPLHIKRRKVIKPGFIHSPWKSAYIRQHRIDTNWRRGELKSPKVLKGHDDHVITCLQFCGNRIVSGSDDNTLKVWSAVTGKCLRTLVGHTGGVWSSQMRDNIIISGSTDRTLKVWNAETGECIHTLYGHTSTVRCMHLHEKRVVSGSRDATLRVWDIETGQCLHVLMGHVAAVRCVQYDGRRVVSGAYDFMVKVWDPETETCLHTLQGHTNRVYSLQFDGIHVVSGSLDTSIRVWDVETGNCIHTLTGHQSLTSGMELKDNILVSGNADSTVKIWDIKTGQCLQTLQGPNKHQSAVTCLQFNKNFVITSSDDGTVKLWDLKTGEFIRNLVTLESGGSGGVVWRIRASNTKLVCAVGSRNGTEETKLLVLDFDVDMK
TEAD-YAP inh: TEAD-YAP interaction inhibition; 640,000 tested, 1.4% active; AID 1259422; HEK-TIYL cells, TEAD-Gal4/YAP UAS-luciferase luminescence; inhibition, % at 9.12 µM; in the data active = inhibition above about 32%;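 note: 0% = median of test compound wells and 100% = reference inhibitor wells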
GPR151 activ: activates the human receptor GPR151; activation, % at 11.2 µM; Q8TDV0; 650,000 tested, 1% active; PathHunter beta-arrestin GPR151 cells, luminescence; in the data active = activation above about 4.9%;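 note: 0% = median of compound wells and 100% = cells with positive control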
Starred values were filed as active, the others as inactive.

SMILES	MITF primary	FBW7 act	TEAD-YAP inh	GPR151 activ
COc1cc(Br)cc(/C=N/NC(=O)c2ccccc2Br)c1O	38	0	3	1
Cc1cccc(C)c1N(C)S(=O)(=O)c1ccc2[nH]cc(C(=O)NCc3cccnc3)c(=O)c2c1	0	0	34*	3
Cn1cc(-c2ccc3cnc(Nc4ccc(-n5cnc(N6CCOCC6)n5)cc4)nc3c2OCCN2CCOCC2)cn1	33	0	96*	-2
CN(C)CCNC(=O)c1cccn2c(=O)c3cc4ccccc4cc3nc12	2	0	71*	0
C=CCOc1ccc(C(=O)N(Cc2ccccc2Cl)C2CCS(=O)(=O)C2)cc1 (stereo not drawn)	27	0	2	0
CCOc1ccc(NS(=O)(=O)c2cccc(Cl)c2)cc1	7	0	-3	1
COc1ccccc1NC(=O)N1CCc2nc3c(C)cccn3c(=O)c2C1	8	0	2	-1
Cc1ccc(N2C(=O)c3ccccc3C2O)nc1 (stereo not drawn)	0	0	78*	-6
CCn1c(=O)cc(N2CCN(c3cccc(Cl)c3)CC2)[nH]c1=O	-6	0	68*	0
CN(CC(=O)N1CCc2ccccc21)S(=O)(=O)c1cccc2cnccc12	16	0	34*	0
Cc1c(CN2CCCC(N(C)CCc3ccccc3)C2)cnn1C (stereo not drawn)	-3	0	-2	-2
CCC(C)C(=O)NCc1nnc2n1CCN(C(=O)Cc1cccc(F)c1F)CC2 (stereo not drawn)	12	0	7	0
CN(C(=O)CCN1C(=O)c2ccccc2C1=O)C1CCCCC1	1	0	7	0
CC(=O)c1c(C)[nH]c(C(=O)OCC(=O)Nc2cccc(Cl)c2)c1C	7	0	44*	-1
O=C1CCCN1CCn1cnc2c(NCCO)nc(N3CCN(c4ccccn4)CC3)nc21	17	0	-1	2
CCOc1ccc2nc(C)cc(Nc3cc(Cl)ccc3OC)c2c1	0	0	38*	0
CCn1c(SCc2c(F)cccc2Cl)nc2c(c1=O)SCC2	-2	0	-8	-1
CC(C)c1ccc(-c2c(C#N)c(N)nc3sc(C(=O)Nc4ccc(Cl)cc4)c(N)c23)cc1	3	0	1	0
O=C(Nc1ccc(Cl)cc1)c1cc([N+](=O)[O-])ccc1O	11	0	72*	-10
NS(=O)(=O)c1ccc(NC(=S)Nc2ccc(F)cc2)cc1	9	0	1	-1
CC1(C)C(c2cccs2)=[N+]([O-])C2(CCCCCC2=O)N1O (stereo not drawn)	8	0	4	1
Cc1cc(C)cc(C(=O)Nc2ccc(-n3c(C)nc4ncccc4c3=O)cc2C)c1	1	0	4	0
COc1cccc(CN2CCN(Cc3ccco3)CC2)c1OC	42	0	-7	-2
N[C@H](Cc1ccc(F)c(F)c1)c1nc2ccc(-c3cn[nH]c3)cc2c(=O)[nH]1	15	-1	76*	1
COc1ccc(NC2=CC(=O)CCC2)cc1	4	0	8	-1
SMILES	MITF primary	FBW7 act	TEAD-YAP inh	GPR151 activ
O=C(CCc1cccs1)NCC1CCC2(CCN(C(=O)c3ccc(F)cc3)CC2)O1 (stereo not drawn)	-1	-1	-2	0
Cc1cc(Nc2ccc3c(c2)OCO3)nc(Cl)n1	12	0	-16	0
CCNc1nc2c(C)cccn2c(=O)c1/C=C1/SC(=S)N(CCCOCC)C1=O	-10	0	0	0
O=C(NCCCN1CCOCC1)c1cc(-c2cccs2)nc2ccccc12	-5	0	14	0
O=C(N/N=C/c1ccc([N+](=O)[O-])cc1)c1n[nH]c2c1CCC2	-17	0	54*	-1
COc1ccc(/C=N/Nc2ncnc3nc[nH]c23)cc1O	10	0	37*	0
O=C1CCCN1CCCNc1nc(-c2ccccc2)nc2c1ncn2-c1ccccc1	2	0	33*	3
CC(C)c1ccc2nc(NC(=O)c3ccccc3)sc2c1	2	0	39*	-4
Cc1ccc(NC(=O)c2cc(S(=O)(=O)N3CCN(c4ccccc4F)CC3)ccc2F)cc1	-36	0	-3	-1
O=C(O)CCCCN1C(=O)CSC1=S	24	0	38*	-1
COC(=O)CSC1=C(C#N)C(c2ccccc2C)CC(=O)N1 (stereo not drawn)	-9	0	7	-1
CCOc1ccc(C(=O)n2nc(N)c3cc4cc(OC)ccc4nc32)cc1OCC	7	0	52*	2
Cn1cc(-c2ccc3cnc(Nc4ccc(N5CCOCC5)nc4)nc3c2Cl)cn1	-7	0	51*	0
Cc1csc(NC(=O)CSc2nnc(-c3ccccn3)n2-c2ccccc2Cl)n1	-3	0	62*	0
COc1cc(C(=O)N/N=C/c2ccc([N+](=O)[O-])o2)cc(OC)c1OC	13	0	34*	-1
CC(C)NC(=O)c1nnc(Cc2ccc(F)cc2)o1	-8	0	-5	-1
Cc1ccc(C(=O)N/N=C/c2ccc3c(c2)OCO3)cc1	10	0	11	2
O=C1CCCN1CCCNc1nc(NC2CC2)c2ncn(-c3ccccc3)c2n1	5	0	42*	-2
O=C(COc1ccccc1-c1ccccc1)N/N=C/c1ccccn1	12	0	51*	1
CCOC(=O)c1c(C)[nH]c(C(=O)CSc2nccn2C)c1C	-6	0	87*	-7
CCc1c(C)sc2nc(C(C)C)n3c(=O)[nH]nc3c12	5	0	4	0
Cc1nnc(SC(C)C(=O)Nc2ccc3nc(SCC(=O)N4CCc5ccccc54)sc3c2)s1 (stereo not drawn)	-4	0	35*	-1
O=C1N=C(N2CCOCC2)S/C1=C\c1ccc(F)cc1	10	0	-25	-1
O=C(Nc1ccc(Br)cc1)c1ccc(F)c(S(=O)(=O)NCC2CCCO2)c1 (stereo not drawn)	1	0	50*	1
COCC1CCN(c2nc3nonc3nc2NCc2cccs2)CC1	-3	0	1	0
SMILES	MITF primary	FBW7 act	TEAD-YAP inh	GPR151 activ
Cc1cc(Br)c2c(c1)C(=O)C(=O)N2	-11	0	9	0
OC(COCc1ccccc1F)CN1CCN(c2ccccc2)CC1 (stereo not drawn)	4	0	-1	1
COc1ccccc1NC(=O)CSc1nc2cc3c(cc2cc1C#N)OCCO3	23	1	62*	-1
Clc1ccc(Nc2nc3nonc3nc2Nc2ccc(Br)cc2)cc1Cl	-17	0	-2	1
Cc1cc2c(cc1C)C(c1ccccc1OC(C)C)CC(=O)N2 (stereo not drawn)	7	0	55*	2
CN(C)c1nc(NCCOC23CC4CC(CC(C4)C2)C3)nc(OCC(F)(F)F)n1	18	0	0	-2
CCOC(=O)C1=C(C)NC(=S)NC1c1ccccc1OCC(=O)Nc1ccc(C)cc1 (stereo not drawn)	2	0	36*	1
COc1cccc(NC(=O)c2sc(NC(=O)/C=C/c3ccccc3)nc2C)c1	-8	0	55*	-1
